From the supplement of paper PMC6555819

What was measured:
Assay in all cases: PBM binding z-score (relative to random genomic background probes); higher = stronger binding; sequences stand for … in GC…GCGATTGACAGCGTAGAATGAAGG
[1] = tested on: FXR:RXRa (NR concentration 270 nM, RXRa partner concentration 90 nM)
Summary of the method: (§1)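 Each nuclear receptor dimer, without ligand, was incubated for 1 h on custom Agilent 4×180K protein-binding microarrays. Binding was detected with antibodies against each partner (one per run), and scanned fluorescence was regression-normalized. The binding z-scores are referenced to random human genomic background probes.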

[2] = tested on: LXRa:RXRa (NR concentration 270 nM, RXRa partner concentration 90 nM)
Summary of the method: as §1

[3] = tested on: LXRa homodimer (NR concentration 270 nM)
Summary of the method: as §1

[4] = tested on: LXRb:RXRa (NR concentration 270 nM, RXRa partner concentration 90 nM)
Summary of the method: as §1

[5] = tested on: LXRb homodimer (NR concentration 270 nM)
Summary of the method: as §1

[6] = tested on: PPARa:RXRa (NR concentration 270 nM, RXRa partner concentration 90 nM)
Summary of the method: as §1

[7] = tested on: PPARg:RXRa (NR concentration 180 nM, RXRa partner concentration 90 nM)
Summary of the method: as §1

[8] = tested on: PPARg:RXRa 270nM:90nM, anti-RXR (NR concentration 270 nM, RXRa partner concentration 90 nM)
Summary of the method: as §1

[9] = tested on: PPARg:RXRa 30nM:10nM, anti-RXR (NR concentration 30 nM, RXRa partner concentration 10 nM)
Summary of the method: as §1

[10] = tested on: PPARg:RXRa 90nM:30nM, anti-RXR (NR concentration 90 nM, RXRa partner concentration 30 nM)
Summary of the method: as §1

[11] = tested on: PPARg:RXRa DBDmut IVT, anti-RXR (DBD mutation: RXRa K156A/R161A, NR concentration 270 nM, RXRa partner concentration 90 nM)
Summary of the method: as §1

[12] = tested on: PPARg:RXRa IVT, anti-PPARg (NR concentration 270 nM, RXRa partner concentration 90 nM)
Summary of the method: as §1

[13] = tested on: PPARg DBDmut:RXRa IVT, anti-PPARg (DBD mutation: PPARg1 K132A/R137A, NR concentration 270 nM, RXRa partner concentration 90 nM)
Summary of the method: as §1

[14] = tested on: PPARg DBDmut IVT, anti-PPARg (DBD mutation: PPARg1 K132A/R137A, NR concentration 270 nM)
Summary of the method: as §1

[15] = tested on: PPARg homodimer (NR concentration 180 nM)
Summary of the method: as §1

[16] = tested on: PXR:RXRa (NR concentration 270 nM, RXRa partner concentration 90 nM)
Summary of the method: as §1

[17] = tested on: PXR homodimer (NR concentration 270 nM)
Summary of the method: as §1

[18] = tested on: RARa:RXR (NR concentration 270 nM, RXRa partner concentration 90 nM)
Summary of the method: as §1

[19] = tested on: RARa homodimer (NR concentration 270 nM)
Summary of the method: as §1

[20] = tested on: RARb:RXRa (NR concentration 270 nM, RXRa partner concentration 90 nM)
Summary of the method: as §1

Row | Sequence | PBM binding z-score [1] | PBM binding z-score [2] | PBM binding z-score [3] | PBM binding z-score [4] | PBM binding z-score [5] | PBM binding z-score [6] | PBM binding z-score [7] | PBM binding z-score [8] | PBM binding z-score [9] | PBM binding z-score [10] | PBM binding z-score [11] | PBM binding z-score [12] | PBM binding z-score [13] | PBM binding z-score [14] | PBM binding z-score [15] | PBM binding z-score [16] | PBM binding z-score [17] | PBM binding z-score [18] | PBM binding z-score [19] | PBM binding z-score [20]
1 | CCTACTGGGCCATCAGGTCATTGAAATCAACGTT | 1.33 | 1.07 | 1.03 | 1.45 | -0.244 | 2.74 | 2.67 | 3.66 | 1.23 | 2.99 | 4.17 | 4.91 | -0.467 | -0.409 | 0.78 | 1.25 | 0.298 | 1.68 | 0.289 | 2.04
2 | CGAACTAGGTCATCCAGGACAGTGTATACATTGA | 4.45 | 2.66 | 0.861 | 2.24 | 0.0566 | 4.61 | 7.47 | 6.1 | 3.25 | 5.65 | 8.32 | 8.01 | 2.41 | 1.17 | 1.54 | 2.03 | 1.29 | 2.33 | 0.356 | 4.02
3 | CATACAGGGTCAGCTAGCCCAGAGTAGGGACGGC | 4.68 | 3.03 | -0.244 | 2.21 | 0.0889 | 4.36 | 3.35 | 2.84 | 0.528 | 1.8 | 0.792 | 2.19 | 0.206 | -0.0933 | 1.48 | 2.1 | -0.17 | 3.11 | 0.642 | 4.01
4 | TCGAGTAGGTTACCAATGGGGGATTCAGCTTTCT | 0.454 | 1 | -0.159 | 2.46 | 5.29 | 1.74 | 0.645 | 2.31 | 1.35 | 2.08 | 3.04 | 3.87 | 3.52 | 5.09 | 0.376 | 1.15 | -0.444 | 1.17 | -0.393 | 1.06
5 | TAACCTAGGTCATGCGGGCCAGTATAGTGTCGGC | 4.19 | 4.46 | 1.83 | 2.55 | -0.0591 | 4.09 | 4.16 | 3.58 | 1.11 | 2.56 | 3.49 | 4.46 | 0.354 | 0.297 | 1.08 | 1.84 | -0.126 | 2.5 | 0.00748 | 3.89
6 | ATCGAAAGGTCGAAGGTGAGTATGCCCACCCGAA | 4.46 | 3.31 | 0.253 | 2.87 | 0.664 | 4.64 | 4.16 | 5.05 | 2.9 | 3.81 | 0.0846 | 2.48 | 0.798 | 0.662 | 1.31 | 3.12 | -0.415 | 4.46 | -0.229 | 3.83
7 | ACTTACGGGTCAACGAGGTTATAGCGCGCGTATA | 6.93 | 5.04 | 0.711 | 4.5 | 0.647 | 5.73 | 5.68 | 5.59 | 2.17 | 4.49 | 3.58 | 4.21 | 0.78 | 1.28 | 2.15 | 5.22 | 3.53 | 5.29 | 0.581 | 4.29
8 | AATACAGAGTCACTAGGCCAGAGTAGGTACGAAT | -0.115 | -0.0616 | -0.358 | -0.555 | -0.252 | 0.626 | 1.31 | 0.617 | 0.184 | 0.718 | 0.648 | 1.74 | 1.31 | 0.135 | 0.238 | -0.343 | -0.0346 | -0.415 | 0.249 | 0.141
9 | CCTTACGGGTCACTGCCAGGTTATAGCATTTGGA | 5.22 | 3.93 | 0.268 | 3.17 | 0.0184 | 4.86 | 4.05 | 4.26 | 1.23 | 2.88 | 3.11 | 3.87 | 0.0612 | -0.48 | 2.07 | 3.53 | 0.376 | 3.87 | 0.61 | 3.8
10 | CGAACGAGGGCATGAGTTAATAGCAAATGCCGAT | 0.396 | 0.206 | -0.633 | 0.117 | -0.921 | 1.49 | 1.64 | 1.98 | 0.666 | 1.58 | 2.98 | 2.1 | -0.0604 | 0.0299 | -0.39 | 0.548 | 0.0291 | 0.254 | -0.352 | 1.89
11 | CAGCCTAGGTCTGGGCCAGTATAGGAGGAACGTT | -0.847 | -0.864 | -0.89 | -1.05 | -1.28 | -0.798 | -0.286 | -0.953 | -0.869 | -0.961 | -0.647 | -0.716 | -1.17 | -1.97 | -0.842 | -0.944 | -0.644 | -0.724 | -0.886 | -0.54
12 | CGTCCAAGGTCAAGGTAAGTGAAAGAGACTCGAA | 7.13 | 5.23 | 0.112 | 3.72 | 0.343 | 5.58 | 5.26 | 5.51 | 1.81 | 4.01 | 3.13 | 3.85 | 0.749 | 0.108 | 3.18 | 3.52 | 0.541 | 4.27 | 1.1 | 5.3
13 | TCATATAGGTAAAAGGTGAAAGTCGGTGTGGTAA | 1.8 | 2.29 | 0.452 | 2.29 | 0.0331 | 5.57 | 9.43 | 8.85 | 10.3 | 10.2 | 5.72 | 5.59 | 2.1 | 0.745 | 2.06 | 2.17 | 0.508 | 3.73 | 2.49 | 2.22
14 | GCTAGTTGGTCAGTAAAGGGTCACACACCGGTCG | 2.1 | 2.52 | 1.36 | 2.63 | 0.0328 | 3.36 | 1.72 | 2.79 | 0.505 | 1.89 | 0.794 | 2.2 | -0.362 | -0.645 | 2.52 | 3.32 | 0.202 | 4.15 | 0.553 | 3.43
15 | CGGACTAGGTCAAGGACAGTGAATCTCCGCACGC | 2.94 | 1.81 | -0.0937 | 1.01 | -0.662 | 3.77 | 5.95 | 5.25 | 2.5 | 4.61 | 7.61 | 7.26 | -0.333 | -0.703 | 0.837 | 0.934 | -0.0489 | 1.7 | 0.338 | 3.49
